Experiment [1] deals with Thyrotropin receptor (Homo sapiens) (UniProt P16473). In words: qHTS assay to identify small molecule agonists of the thyroid stimulating hormone receptor (TSHR) signaling pathway (AID 1224843; calls by dose curve; note: nearly all actives have a fitted effect of over 45% in size). In a few lines: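 Agonist-mode screen: TSHR HEK293 cells received test chemicals for half an hour at room temperature, then HTRF cAMP detection reagents for one hour prior to fluorescence measurement. Each chemical ran as a 15-concentration series, triplicated.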
A general note: In qHTS, concentration-response curves come from the screen itself.

The nature of experiment [2]: qHTS assay to identify small molecule agonists of the hypoxia (HIF-1) signaling pathway - cell viability counter screen (AID 1224844; calls by dose curve; note: nearly all actives have a fitted effect of over 50% in size). The essentials: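 Viability counter screen: HRE-bla ME-180 cells plated 5 hrs before compound addition, treated 17 hrs at 37C and 5% CO2, then CellTiter-Glo added after the FRET reporter read; luminescence after 30 min.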
Experiment [3] is described as follows: qHTS assay to identify small molecule agonists of H2AX (AID 1224845; active = well fitted activation curve with a large enough effect in the signal ratio in the repeat runs, not every such curve was filed as active; the % refers to the signal ratio). In a few lines:
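Wild-type CHO-K1 cells, plated overnight, exposed 3hr at 37C to 15 concentrations (0.76% DMSO final). Lysed, then HTRF anti-pH2AX (S139) cryptate and anti-H2AX-d2 antibodies, 24 hr room temperature; 665/620 nm emission read.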

Experiment [4] in a line: qHTS assay to identify small molecule agonists of the hypoxia (HIF-1) signaling pathway (AID 1224846; active = well fitted activation curve with a large enough effect in the signal ratio in the repeat runs, not every such curve was filed as active; the % refers to the signal ratio). In a few lines:
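Agonist mode reporter screen. ME-180 cells stably expressing bla under HRE control received test compounds in DMSO for 17 hrs (37C, 5% CO2), and beta-lactamase activity was then detected with the CCF4-AM FRET substrate.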

Experiment [5] in a line: qHTS RealTime-Glo MT Cell Viability Assay in HepG2 cells - 24 hour (AID 1224867). Note: nearly all actives have a fitted effect of over 50% in size. In a few lines: (§1)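 HepG2 cells (600/well) were dispensed with RealTime-Glo reagents, incubated 5 h at 37 °C, then treated with compounds in DMSO for up to 40 h. Nonlytic NanoLuc luminescence reflecting viable cells was read at each stated time point.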
Experiment [6] can be described thus: qHTS RealTime-Glo MT Cell Viability Assay in HEK293 cells - 32 hour (AID 1224868). Note: top concentration of the series differs between compounds; nearly all actives have a fitted effect of over 50% in size. In a few lines:
(§2)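 HEK293 cells seeded with NanoLuc/prosubstrate reagent, rested 5 h at 37 C, then dosed and kept at 37 C up to 40 h. Nonlytic real-time luminescence from viable cells read at 0, 8, 16, 24, 32 and 40 h.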

Experiment [7] is described as follows: A CellTox Green Cytotoxicity Assay to monitor cytotoxicity in HEK293 cells - 0 hour (AID 1224869). Note: nearly all actives have a fitted effect of over 50% in size. The essentials: (§3)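 Dead-cell fluorescence measured kinetically: asymmetric cyanine dye, HEK293, 600 cells/well, 5 h settle, 23 nL cpd/DMSO, 37 C, reads 0–40 h every 8 h.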
A short description of experiment [8]: qHTS RealTime-Glo MT Cell Viability Assay in HepG2 cells - 40 hour (AID 1224870). Note: nearly all actives have a fitted effect of over 50% in size. The essentials:
(§4)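 HepG2 cells (600/well) mixed with RealTime-Glo MT reagent, settled 5 h at 37 C/5% CO2 before compound addition. Nonlytic NanoLuc luminescence from viable-cell prosubstrate reduction read repeatedly during 40 h treatment at 37 C.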

Experiment [9] can be described thus: A CellTox Green Cytotoxicity Assay to monitor cytotoxicity in HEK293 cells - 40 hour (AID 1224871). Note: nearly all actives have a fitted effect of over 45% in size. In a few lines: as §3
Experiment [10] can be described thus: qHTS RealTime-Glo MT Cell Viability Assay in HEK293 cells - 16 hour (AID 1224872). In a few lines:
as §2

Experiment [11] is described as follows: qHTS RealTime-Glo MT Cell Viability Assay in HepG2 cells - 8 hour (AID 1224873). Note: nearly all actives have a fitted effect of over 55% in size. The essentials: as §4
Experiment [12] can be described thus: qHTS RealTime-Glo MT Cell Viability Assay in HEK293 cells - 40 hour (AID 1224874). Note: nearly all actives have a fitted effect of over 50% in size. The conditions noted are these: RealTime-Glo luminescence; max response: stronger effect = lower value. In a few lines:
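600 HEK293 cells per well, dispensed already mixed with RealTime-Glo MT reagents. Compound dosing came 5 h later. The same wells were read for luminescence at 0, 8, 16, 24, 32 and 40 h of exposure at 37 C.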

Experiment [13] in a line: A CellTox Green Cytotoxicity Assay to monitor cytotoxicity in HEK293 cells - 24 hour (AID 1224875). Note: nearly all actives have a fitted effect of over 45% in size. In a few lines:
as §3

Experiment [14] in a line: A CellTox Green Cytotoxicity Assay to monitor cytotoxicity in HepG2 cells - 16 hour (AID 1224876). Note: nearly all actives have a fitted effect of over 45% in size. In a few lines: (§5)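 First, HepG2 cells (600/well) mixed with reagent were plated; second, after 5 h at 37 C they received compounds via pintool; third, fluorescence was measured at 0 h through 40 h at 8 h intervals.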
Experiment [15] can be described thus: qHTS RealTime-Glo MT Cell Viability Assay in HepG2 cells - 32 hour (AID 1224877). Note: nearly all actives have a fitted effect of over 55% in size. The essentials: as §1
Experiment [16] in a line: A CellTox Green Cytotoxicity Assay to monitor cytotoxicity in HepG2 cells - 24 hour (AID 1224878). Note: nearly all actives have a fitted effect of over 45% in size. The essentials:
as §5

Experiment [17] in a line: A CellTox Green Cytotoxicity Assay to monitor cytotoxicity in HepG2 cells - 40 hour (AID 1224879). Note: nearly all actives have a fitted effect of over 40% in size. Note: potency is the fitted concentration of half-maximal effect. In a few lines: as §5
The nature of experiment [18]: qHTS assay to identify small molecule agonists of H2AX - cell viability counter screen (AID 1224847; calls by dose curve; note: top concentration of the series differs between compounds; nearly all actives have a fitted effect of over 30% in size). The essentials: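 Compounds tested at 15 concentrations were incubated 3 hr at 37C with wild-type CHO-K1 cells; cellular ATP-based luminescence (CellTiter-Glo) indicated viability.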
The nature of experiment [19]: qHTS assay to identify small molecule antagonists of the estrogen related receptor (ERR) signaling pathway from Tox21 library (AID 1224848). Note: nearly all actives have a fitted effect of over 50% in size. The essentials: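 Quantitative high-throughput format: ERR reporter cells (2,000/well) pre-incubated 6 h, treated 18 h at 37 C with compounds in DMSO alongside positive and negative controls, then read by ONE-Glo luminescence.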

The nature of experiment [20]: qHTS assay to identify small molecule agonists of the estrogen related receptor (ERR) signaling pathway from Tox21 library (AID 1224849; calls by dose curve; note: nearly all actives have a fitted effect of over 15% in size). The conditions noted are these: ERR reporter cell line, ONE-Glo luciferase, 18 h; at 92.4 µM (top of the series) unless noted. The essentials: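 Quantitative HTS in agonist format: NTP ERR cell line, compounds transferred in DMSO after 6 h plating, 18 h incubation at 37 C, ONE-Glo luminescence endpoint.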

Unmarked numbers belong to inactive results. Results filed as inconclusive are left out. Active and inactive are the calls of the source. Unless noted, calls come from the whole dose curve; as a rule, active = well fitted curve in the direction sought with a large enough effect in the repeat runs; inconclusive = weak or mixed curves; inactive = no such curve, though single readings can be large; an effect the other way counts as inactive or inconclusive.
% is set by controls: 0 for no effect and ±100 for the full control effect.

Chain of Thyrotropin receptor (Homo sapiens) (P16473 whole entry, looked up): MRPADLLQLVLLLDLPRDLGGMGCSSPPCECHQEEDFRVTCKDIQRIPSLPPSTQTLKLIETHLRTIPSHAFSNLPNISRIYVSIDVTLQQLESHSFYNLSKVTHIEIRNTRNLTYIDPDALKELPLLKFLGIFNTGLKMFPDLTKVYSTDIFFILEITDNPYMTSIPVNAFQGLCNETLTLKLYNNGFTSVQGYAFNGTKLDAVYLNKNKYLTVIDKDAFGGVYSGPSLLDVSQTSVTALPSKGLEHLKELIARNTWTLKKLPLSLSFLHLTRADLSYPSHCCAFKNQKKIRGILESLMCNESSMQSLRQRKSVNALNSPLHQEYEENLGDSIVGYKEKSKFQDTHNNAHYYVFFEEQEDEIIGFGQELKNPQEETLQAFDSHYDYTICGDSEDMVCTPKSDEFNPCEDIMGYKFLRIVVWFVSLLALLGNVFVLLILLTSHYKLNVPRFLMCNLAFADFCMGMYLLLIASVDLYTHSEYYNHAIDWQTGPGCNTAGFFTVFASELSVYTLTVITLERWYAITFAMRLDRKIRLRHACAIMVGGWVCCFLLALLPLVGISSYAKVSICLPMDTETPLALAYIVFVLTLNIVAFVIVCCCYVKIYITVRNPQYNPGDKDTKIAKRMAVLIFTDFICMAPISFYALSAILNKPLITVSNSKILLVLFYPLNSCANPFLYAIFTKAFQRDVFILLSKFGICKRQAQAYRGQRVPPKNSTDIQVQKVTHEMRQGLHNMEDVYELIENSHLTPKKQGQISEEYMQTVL

With `Oc1ccccc1F`, the Potency result in experiment [1], in [2], in [3], in [5], in experiment [6] and in experiment [7] was “inactive” throughout. In addition, the Potency result in experiment [8], in [9], in experiment [10], in experiment [13], in experiment [14] and in experiment [15] was “inactive” each time. Also, the Potency entry in experiment [16] and in experiment [17] was “inactive” in each case. The outcome in [4] and in experiment [11] was inactive. The max response in [12] is 16.1%.
`CNCCC(Oc1ccccc1OC)c1ccccc1` (stereo not drawn): the Potency result in [1], in experiment [2], in experiment [3], in experiment [18], in [19] and in [5] was “inactive” in each case. For the same compound, the Potency result in experiment [6], in [7], in experiment [8], in experiment [9], in experiment [10] and in experiment [13] was “inactive” in each case. Besides, the Potency entry in experiment [14], in experiment [15], in experiment [16] and in experiment [17] was “inactive” each time. Further, in experiment [20], the activity change, positive = activation was -5.63% [at 42.5 µM]. Besides, the compound was classed as inactive in [11]. Besides, the max response in experiment [12] is -21.1%.
Regarding `C=CCCCCCCCCO`, the Potency result in experiment [1], in experiment [2], in experiment [3], in experiment [5], in experiment [6] and in experiment [7] was “inactive” each time. For the same compound, the Potency entry in [8], in [10], in [14] and in experiment [15] was “inactive” each time. Further, the result in [4] and in experiment [11] was inactive. Also, the max response in experiment [12] was -15.3%.
Regarding `CCN(CC)CCNC(=O)COc1ccc(Cl)cc1`, the Potency result in [1], in experiment [2], in experiment [3], in experiment [5], in [6] and in experiment [7] was “inactive” each time. Further, the Potency result in experiment [8], in experiment [9], in [10], in experiment [13], in experiment [15] and in [17] was “inactive” each time. Further, the call in [4] and in experiment [11] was inactive. Moreover, the max response in experiment [12] was 2.3%.
As for `COc1ccccc1OCC(O)COC(N)=O` (stereo not drawn), the Potency entry in experiment [1], in [2], in [3], in [18], in experiment [19] and in [5] was “inactive” in each case. Further, the Potency entry in experiment [6], in experiment [7], in experiment [8], in experiment [9], in experiment [10] and in [13] was “inactive” throughout. The Potency entry in experiment [14], in experiment [15] and in experiment [17] was “inactive” each time. Also, the activity change, positive = activation in [20] is 6.93% [at 42.5 µM]. For the same compound, in [11], the compound was called inactive. Also, the max response in experiment [12] was 12.1%.
Consider `CCN(CC)CCOc1ccc(Cc2ccccc2)cc1`, for which the Potency entry in [1], in [2], in experiment [3], in [18], in [5] and in experiment [7] was “inactive” throughout. Moreover, the Potency result in experiment [8], in experiment [9], in experiment [10], in experiment [13] and in [15] was “inactive” each time. In addition, the outcome in experiment [4] and in experiment [11] was inactive. Moreover, the Potency in [17] was 26.8 µM (active).
For the compound `C/C(=N\O)[C@@H](C)NCC(C)(C)CN[C@H](C)/C(C)=N/O`, the Potency entry in experiment [1], in [2], in experiment [3], in experiment [5], in [6] and in experiment [7] was “inactive” throughout. Further, the Potency result in experiment [8], in experiment [9], in experiment [10], in [13], in experiment [14] and in experiment [15] was “inactive” throughout. Besides, the Potency entry in [16] and in experiment [17] was “inactive” throughout. Also, in [4], the compound was called inactive. Moreover, in experiment [12], the max response is 0.121%.
With `Cc1ccsc1C(=CCCN1CCC[C@@H](C(=O)O)C1)c1sccc1C`, the Potency entry in experiment [1], in experiment [2], in experiment [3], in experiment [5], in [6] and in [7] was “inactive” each time. Besides, the Potency entry in experiment [8], in experiment [9], in experiment [10], in experiment [13], in experiment [14] and in [15] was “inactive” throughout. The Potency result in [17] is “inactive”. Moreover, the compound was classed as inactive in [4] and in experiment [11]. In addition, the max response in [12] was 2.02%.

Source of the values: PubChem BioAssay (Tox21).
